Only some compounds are listed: those with a hit (about 2.9% of all), similar ones and a draw of the others.
DRD3 antagonist – qHTS of D3 Dopamine Receptor Antagonist: qHTS. max response, negative = inhibition, %. AID 652054, 2013. 360,000 compounds, 2.5% hits. D(3) dopamine receptor (Homo sapiens), P35462. D3R cells, DiscoveRx beta-arrestin luminescence, antagonist mode; stronger effect = lower value; in the data active = max response below about -50%; inconclusive = no clear call, values can overlap the other calls
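Cells plated overnight at 1500 cells/well, then exposed to library compounds with dopamine controls for 90 minutes at 37 degrees C. DiscoveRx reagent added for 30–60 minutes at room temperature; luminescence read, quantitative HTS format.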
TSG101-PTAP inh – qHTS Assay for Iinhibitors of HIV-1 Budding by Blocking the Interaction of PTAP/TSG101; Tumor susceptibility gene 101 protein (Homo sapiens), Q99816; Fluorescence polarization, FITC-PTAP peptide / Tsg101 binding; Potency, µM (doses to about 115 µM), usual class: inhibitors; 340,000 tested, under 10 active; AID 493005, 2010; active = well fitted inhibition curve with a large enough effect in the main read-out, with a control signal flat, not every such curve was filed as active; inconclusive = small, poorly fitted or top-dose-only effect, or effect the other way, or a change in a side signal; inactive = no such curve, though single readings can be large or run the other way
Target sequence (Q99816 whole entry, looked up): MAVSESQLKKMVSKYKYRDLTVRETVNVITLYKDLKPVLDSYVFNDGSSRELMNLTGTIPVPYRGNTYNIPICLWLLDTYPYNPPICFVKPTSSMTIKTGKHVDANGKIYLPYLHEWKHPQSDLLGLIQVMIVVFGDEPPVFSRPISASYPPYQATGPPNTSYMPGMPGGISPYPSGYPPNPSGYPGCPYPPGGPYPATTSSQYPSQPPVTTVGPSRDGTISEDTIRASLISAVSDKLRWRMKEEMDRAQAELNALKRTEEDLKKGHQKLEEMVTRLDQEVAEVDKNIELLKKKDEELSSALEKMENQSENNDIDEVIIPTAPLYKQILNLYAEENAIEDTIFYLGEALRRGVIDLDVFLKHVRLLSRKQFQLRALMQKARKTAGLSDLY
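Compounds were pin-transferred onto Tsg101 binding domain (10 uM final) in HEPES pH 7.5 buffer, then FITC-PTAP peptide was added at 50 nM final. After 20 min at RT, polarization reported peptide displacement across a qHTS concentration series.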
D3 ag – qHTS of D3 Dopamine Receptor Agonist: qHTS. D(3) dopamine receptor (Homo sapiens), P35462. D3R DiscoveRx beta-arrestin cells, luminescence, 90 min. max activation, %. 410,000 compounds, 0.58% hits; in the data active = max activation above about 30%
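Agonist-mode cell screen: cells plated at 1500/well and incubated overnight at 37 °C, then exposed to library compounds for 90 min at 37 °C. Detection reagent was added for 30–60 min at room temperature, and luminescence was read.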
Rango complex inh – qHTS Assay for Inhibitors of Rango (Ran-regulated importin-beta cargo) - Importin beta complex formation; Importin subunit beta-1 (Homo sapiens), Q14974; Rango CFP/YFP FRET sensor + importin beta, 45 min; Potency, µM (highest dose often 92.2 µM); 340,000 compounds, 0.031% hits; AID 540263, 2011; note: nearly all actives have a fitted effect of over 15% in size
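FRET biosensor (snurportin 1 IBB flanked by EYFP and cerulean), 50 nM, with compound 5 min, then 0.125 microM importin beta in PBS, 1 mM DTT, 0.02% Tween-20, 0.1% BSA. CFP/YFP ratio read after 45 min at room temperature; pre-read flags interference.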
Rango release inh – qHTS Assay for Inhibitors of RanGTP induced Rango (Ran-regulated importin-beta cargo) - Importin beta complex dissociation; Snurportin-1 (Homo sapiens) + GTP-binding nuclear protein Ran (Homo sapiens) + Importin …; Biochemical FRET Rango-importin beta, RanGTP-induced dissociation; Potency, µM (series often up to 46.1 µM); 340,000 compounds, 0.071% hits; AID 540253, 2011; note: nearly all actives have a fitted effect of over 45% in size
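Rango/importin beta premix (0.1/0.25 uM final), PBS + 1 mM DTT + 0.02% Tween-20 + 0.1% BSA; cpd 5 min RT; FRET pre-read; + RanGTP-RCC1 (0.6 uM Ran, 2 mM GTP, 0.2 uM RCC1); 45 min RT; FRET post-read, ex 430, em 486/530 nm.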
Mm-Cpn inhibitor – Inhibitors of TCP-1 ring complex (TRiC) of Methanococcus maripaludis (MmCpn): qHTS | Chaperonin Mm-Cpn (Methanococcus maripaludis) | purified Mm-Cpn ATPase, ADP Transcreener TR-FRET | Potency, µM (top dose mostly 76.9 µM), hits mostly inhibitors | 330,000 compounds, 0.031% hits | AID 504842, 2011; active = well fitted inhibition curve with a large enough effect; inconclusive = small, poorly fitted or top-dose-only effect; note: nearly all actives have a fitted effect of over 80% in size
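TR-FRET (320 nm excitation; 590 and 665 nm emission) reports ADP made from 10 uM ATP by 25 nM enzyme; compounds were preincubated 10 min, reaction run 30 min, both at 37°C.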
Hits are given with their value; - = inactive; ? = inconclusive; . = no result shown; ! = a repeat was not active. Unless noted, calls come from the whole dose curve.

SMILES	DRD3 antagonist	TSG101-PTAP inh	D3 ag	Rango complex inh	Rango release inh	Mm-Cpn inhibitor
O=C(Nc1nnc(-c2ccccc2)s1)c1cc(S(=O)(=O)N2CCOCC2)c(Cl)cc1Cl	-70.1	-	-	-	-	-
CN(Cc1ccccc1)c1ncnc2c1nc1n2CCCC1	.	.	-	.	.	.
Cc1nn(Cc2ccc([N+](=O)[O-])cc2)c(=O)n1-c1ccc(F)cc1	-	-	-	-	-	-
N/C(=N\OC(=O)c1ccc(Cl)c([N+](=O)[O-])c1)c1ccccc1	-65.3	-	-	-	-	-
COc1cc(OC)c(NC(=O)CC(c2cccs2)N2Cc3ccccc3C2=O)cc1Cl (stereo unspecified)	.	.	-	.	.	.
COc1ccc(C(c2nnnn2CCc2ccccc2)N2CCN(C3CCCC3)CC2)cc1 (stereo unspecified)	-84.8	-	-	-	-	-
O=C(CN1CCN(C(=O)c2ccco2)CC1)Nc1cc(S(=O)(=O)N2CCCC2)ccc1Cl	-	.	-	.	.	.
CC1CC(C)CN(CCCNC(=O)c2cc3c(=O)[nH]c4ccccc4c3n2C)C1 (stereo unspecified)	-64	-	-	-	-	-
COc1cc(NC(=O)CCN2CCN(c3ccccc3F)CC2)cc(OC)c1	-	-	-	-	-	-
O=C(Cc1ccccc1)NCCc1ccc(Cl)cc1Cl	-	-	-	-	?	-
CC(=O)Nc1cccc(OCC(=O)NS(=O)(=O)c2ccc(C)cc2)c1	-	-	-	-	-	-
CCc1cc2c(NCCO)ncnc2s1	-	-	-	-	-	-
COc1ccc(-c2noc(CN(C)CCC3CCCCO3)n2)cc1 (stereo unspecified)	-	-	35	-	-	-
O=C(CN1C(=O)NC2(CCCC2)C1=O)c1ccc(Cl)s1	-	-	-	-	-	-
CCN(c1ccccc1)S(=O)(=O)c1ccc(NC(=S)NC(=O)c2cccs2)cc1	-74.3	-	-	-	-	-
CS(=O)(=O)c1nc(-c2ccc(F)cc2)cc(C(F)(F)F)n1	-79	-	-	-	-	-
CCOc1ccc(OCCN2CCCCC2)cc1	-	-	-	-	-	-
Cc1ccc(CC(=O)Nc2cccc(C(=O)Nc3c(C)n(C)n(-c4ccccc4)c3=O)c2)cc1C	-	.	-	.	.	.
N#CC1=C2SCN(Cc3ccco3)CN2C(=O)CC1c1c(F)cccc1Cl (stereo unspecified)	-	-	-	?	-	-
Cc1c(C(=O)NC2CCS(=O)(=O)C2)oc2ccccc12 (stereo unspecified)	-	-	46.8	-	-	-
Cc1ccc(/C=C2\SC(=S)N(/N=C/c3cc([N+](=O)[O-])ccc3O)C2=O)o1	-75	-	-	-	-	-
O=C(c1ccc2ccccc2c1)N1CCN(Cc2ccccc2)CC1	-86.3	-	-	-	-	-
O=C(O)CCn1ccc2cc(S(=O)(=O)N3CCCCC3)ccc21	.	.	-	.	.	.
CC1CN(CCCCOc2ccc(C(C)C)cc2)CC(C)O1 (stereo unspecified)	-63.3	-	-	-	-	-
CCOc1ccccc1CNCCN1CCOCC1	-	-	-	-	-	-
SMILES	DRD3 antagonist	TSG101-PTAP inh	D3 ag	Rango complex inh	Rango release inh	Mm-Cpn inhibitor
Cc1ccc(Nc2nccc(N(C)c3ccc4c(C)n(C)nc4c3)n2)cc1S(N)(=O)=O	.	.	-	.	.	.
Cc1ccc(-c2nc(C)c(CCNC(=O)C(=O)Nc3ccc(C)c(Cl)c3)s2)cc1	.	.	-	.	.	.
CC1CN(C(=O)COC(=O)c2cncc(Br)c2)CC(C)O1 (stereo unspecified)	-54.2	.	-	.	.	.
CCN(c1ccccc1)S(=O)(=O)c1cc(C(=O)NCC(c2ccc(OC)cc2)N(C)C)ccc1C (stereo unspecified)	-89.5	-	-	-	-	.
FCCCOc1ccc(CN2CCN(c3ccccc3F)CC2)cc1	-60	-	-	-	-	-
CSc1ccccc1OCc1cc(C(=O)N2CCc3c(Cl)cccc3C2)no1	-	-	32.2	-	-	-
CCCc1ccc(/C=C2\C(=O)c3ccccc3C(O)=C2C(=O)OCC)cc1	.	.	.	.	.	-
CCc1nn(C(CC)C(=O)NCCCc2ccccc2)c(=O)c2cc3occc3n12 (stereo unspecified)	-	-	-	-	-	-
O=C(NCc1ccccc1)c1ccc(N2CCC3(CC2)CC(c2ccccc2)=NO3)c([N+](=O)[O-])c1	-	-	-	-	-	-
Nc1c2c(nc3ccccc13)N(C1CCCCC1)CC2	-83	-	-	-	-	-
Brc1ccccc1OCCCN1CCCCCC1	-82	-	-	-	-	-
O=C(Nc1ccccc1)N1CCN(c2nc(-c3ccccc3)ns2)CC1	-	-	36	-	-	-
Cc1ccc(CNC(=O)CSc2c3c(nc4cc(Cl)ccc24)CCCC3)o1	-76.3	-	-	-	-	?
CCCCCCCCN1[C@@H](CC(=O)OC)c2cc(F)ccc2S1(=O)=O	-	-	-	-	?	.
Cc1ccsc1/C=C/C1=NCCCN1C	-52.1!	-	-	-	?	-
